LGR2 antag: inhibitors of bursicon-induced Drosophila LGR2 receptor cAMP signaling. HEK293 LGR2, CRE-luciferase, bursicon-stimulated, 4 h. inhibition, % at 9.99 µM. 380,000 compounds, 0.35% hits;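 active = drop in luminescence signal, shown as inhibition above about 50% in the replicate tests, limit read from the data, passing the limit was not always enough; inconclusive = probably only some replicates passing the limit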;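 also: agonist challenge used bursicon conditioned medium at about half maximal strength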
HSF1 inh: HSF1 inhibition | activity change, negative = inhibition, % at 7.5 µM (by protocol) | NIH3T3-HGL HSE-luciferase, MG132-induced, luminescence 8 h; hits give low values | 300,000 compounds, 0.77% hits;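 active = more than half of replicate wells show activity change below -50%, luminescence cut by over half; inconclusive = some wells, but at most half, below -50%; inactive = no replicate well below -50%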;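 also: luciferase reports HSF-1 transcriptional activity via heat shock element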
HSF1 activator: increases HSF-1 driven luciferase reporter signal | NIH3T3-HGL HSF-1 luciferase reporter, MG132, 8 h; 100% = twice DMSO control signal | activation, % at 9 µM | 300,000 compounds, 1.7% hits | AID 504408;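 active = mean replicate activation of at least 50% with a set share of replicates each reaching 50%; inconclusive = only one of those two conditions met; inactive = mean below 50% and too few replicates reaching it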
TROY NFkB inh: inhibitors of TROY-dependent NF-kB signaling | 360,000 compounds, 0.98% hits | Q293 LMP1-TROYcd NF-kB luciferase reporter, 4 h | inhibition, % at 10 µM;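 active = compounds whose plate-normalised and pattern-corrected inhibition of the luciferase reporter signal at the single screening dose is 50% or more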
EBV LMP1 NFkB: Epstein-Barr LMP1 NF-kappaB reporter inhibition. inhibition, % at 12.5 µM. AID 504558. 350,000 compounds, 0.69% hits. LMP1-induced NF-kappaB luciferase reporter cells, luminescence; in the data active = inhibition above about 41%; inconclusive = no clear call, values can overlap the other calls
TWEAK Fn14 block: TWEAK-Fn14 signaling inhibition | AID 1159606 | 360,000 compounds, 2% hits | inhibition, % at 10 µM | TWEAK-stimulated Fn14 reporter cells, luciferase luminescence, 8 h; in the data active = inhibition above about 50%
Numbers stand for hits; n = inactive; u = inconclusive; x = no result shown. Only some compounds are listed: those with a hit (about 3.6% of all), similar ones and a draw of the others.

SMILES | LGR2 antag | HSF1 inh | HSF1 activator | TROY NFkB inh | EBV LMP1 NFkB | TWEAK Fn14 block
COC(=O)c1ccc(CSc2ncnc3ccccc23)o1 | n | n | n | n | n | n
CCc1cc(C)cc(OCCNC(=O)c2cncc(Br)c2)c1 | x | -62 | n | x | n | n
Cn1cnc(CCNC(=O)C[C@H]2CC[C@H]3[C@@H](COC[C@H](O)CN3C(=O)Nc3ccc(F)cc3)O2)c1 | n | x | x | x | x | x
Clc1ccc2nc(CSc3nncn3-c3ccccc3)cn2c1 | x | n | n | n | n | n
CCSc1nc(-c2ccccc2)nc(C(Cl)Cl)n1 | n | n | 57.4 | n | 67.4 | n
Cc1cc(=O)[nH]c2c1c(C)nn2C1CCCCC1 | n | n | n | n | n | n
C[C@@H]1CN([C@@H](C)CO)C(=O)Cc2cc(NC(=O)CCCCCC(=O)Nc3ccccc3N)ccc2O[C@@H]1CN(C)C(=O)Nc1ccc2c(c1)OCO2 | n | x | x | x | x | x
Cc1noc(C)c1NC(=O)N(C)C[C@H]1OCCCC[C@H](C)Oc2ccc(NS(C)(=O)=O)cc2C(=O)N([C@H](C)CO)C[C@@H]1C | n | x | x | x | x | x
Cc1ccc(C(NC(=O)NCCCN2CCOCC2)=C(Cl)Cl)cc1F | x | n | 69 | n | n | n
CN1[C@H](C(=O)NCCN2CCCCC2)[C@@H](CO)[C@@H]2Cn3c(ccc(-c4ccc(F)cc4)c3=O)[C@@H]21 | n | x | x | x | x | x
CN(C)CCCNC(=O)C[C@H]1C=C[C@H](NS(=O)(=O)c2ccccc2)[C@H](CO)O1 | n | x | x | x | x | x
CCn1c(CNc2nc3ccccc3n2C(C)C)nc2ccccc21 | x | n | n | n | n | 99
C[C@@H]1CN([C@H](C)CO)S(=O)(=O)c2ccc(C#CC3(O)CCCC3)cc2O[C@H]1CN(C)C(=O)Nc1ccccc1 | n | x | x | x | x | x
Oc1c(C(Nc2nccs2)c2ccc(C(F)(F)F)cc2)ccc2cccnc12 (stereo unspecified) | n | -59 | n | n | 73 | n
COc1ccc(CN(C)C[C@@H]2Oc3ccc(NC(=O)CCC(F)(F)F)cc3C(=O)N([C@@H](C)CO)C[C@@H]2C)cc1 | n | x | x | x | x | x
COc1cccc(CNc2nc3cc(-c4ccc(OC)c(OC)c4)sc3c(=O)n2C)c1 | n | x | x | n | x | 54
C#CCOCCOCCOCCNc1nc(N2CCN(C(=O)CCCCCCCCCCNC(=O)[C@H](CO)n3cc(CCCSC)nn3)CC2)nc(N2CCN(C(=O)CCCCCCCCCCNC(=O)[C@H](CCCCN)n3cc(C[C@@H](C)CC)nn3)CC2)n1 | x | -85 | n | x | x | x
CCN(CC)C(=O)Cn1nc(-c2ccncc2)nc1SCC(=O)Nc1ccc(OC)cc1 | n | n | 58.1 | n | n | n
O=C(Nc1sc2c(c1C(=O)O)CCCCC2)c1cccs1 | n | n | n | n | n | 52.9
O=[N+]([O-])c1ccc(-c2cn(-c3ccccc3F)c(=S)[nH]2)cc1 | n | n | 60.3 | n | n | n
C[C@H]1CN([C@@H](C)CO)C(=O)c2cccc(N(C)C)c2O[C@@H]1CN(C)S(=O)(=O)c1ccc(Cl)cc1 | n | x | x | x | x | x
Cc1noc(C)c1CSc1ncnc2sc3c(c12)CCC(C)C3 (stereo unspecified) | x | n | n | x | x | x
CCCNC(=O)Nc1ccc2c(c1)C(=O)N(C)[C@@H]1CC[C@@H](CC(=O)NCc3ccccc3)O[C@@H]1CO2 | n | x | x | x | x | x
Cc1cc(NC(=O)c2cccc(COc3ccc(Br)cc3)c2)no1 | n | n | n | n | 43 | n
COc1ccccc1CCC(=O)OCC(=O)Nc1cc(C)nn1-c1ccccc1 | n | n | n | n | n | n
SMILES | LGR2 antag | HSF1 inh | HSF1 activator | TROY NFkB inh | EBV LMP1 NFkB | TWEAK Fn14 block
Cc1nc(NC(=O)c2cc3ccccc3o2)sc1C | n | n | n | n | n | 57
O=C(NCCc1ccccc1)c1cccc(N2CCCC2=O)c1 | x | n | n | 62 | n | 83
COc1ccc2cc3cc(C(=O)N4CCCCCC4)oc3nc2c1 | x | n | n | n | n | 54
C[C@H]1CN([C@@H](C)CO)C(=O)Cc2cc(NS(=O)(=O)c3ccccc3)ccc2O[C@@H]1CN(C)S(=O)(=O)c1cn(C)cn1 | n | x | x | x | x | x
CC(C)n1c(SCC(=O)Nc2nc3ccccc3s2)nc2c1c(=O)n(C)c(=O)n2C | n | n | n | n | n | n
COc1ccc(S(=O)(=O)Nc2cccc3c2O[C@H](CN(C)C(=O)Nc2cccc4ccccc24)[C@@H](C)CN([C@H](C)CO)C3=O)cc1 | n | x | x | x | x | x
COc1ccc(/C=C2\CCOC2=O)cc1 | x | n | n | n | n | n
O=C(NC1CCCCC1)C(c1cccnc1)N(C(=O)CCl)c1ccc(F)cc1 (stereo unspecified) | n | n | n | n | 76 | n
O=[N+]([O-])c1cccc(-c2csc(N/N=C/c3cccc(O)c3)n2)c1 | n | n | n | 51 | n | 58
CN(C)c1ccc(N=Nc2cccc(F)c2)cc1 | n | n | n | n | n | 52
O=C(Nc1cccc2ccccc12)c1ccc([N+](=O)[O-])s1 | n | n | 70.9 | n | n | n
COc1ccc(S(=O)(=O)Nc2cccc3c2O[C@@H](CN(C)Cc2ccccc2)[C@@H](C)CN([C@H](C)CO)C3=O)cc1 | n | x | x | x | x | x
Nc1ccc(C2=Nc3cccc4cccc(c34)N2)cc1 | x | n | 73 | n | n | n
OCC[C@H]1C[C@H](O)[C@@H](O)[C@@]2(Cc3ccccc3CO2)O1 | x | x | x | n | n | n
CO[C@H]1CN(C)C(=O)c2ccc(NC(=O)C3CCCCC3)cc2OC[C@@H](C)NC[C@H]1C | n | x | x | x | x | x
CN1C(=O)c2cc(NS(=O)(=O)c3ccccc3Cl)ccc2OC[C@H]2O[C@H](CC(=O)O)CC[C@@H]21 | n | x | x | x | x | x
CC(C)NC(=O)N(C)C[C@@H]1Oc2c(NC(=O)Nc3ccc(F)cc3)cccc2C(=O)N([C@H](C)CO)C[C@@H]1C | n | x | x | x | x | x
COC(=O)Nc1sccc1C(=O)Nc1sccc1C(=O)OC | n | -65.2 | n | n | n | n
Cc1ccc(-c2csc(NC(=O)c3ccc([N+](=O)[O-])o3)n2)cc1 | n | n | 65 | n | n | n
COc1ccc(NC(=O)N(C)C[C@@H]2Oc3ccc(NC(=O)Nc4ccc(F)cc4)cc3C(=O)N([C@H](C)CO)C[C@H]2C)cc1 | n | x | x | x | x | x
O=C(CSC1=NCCS1)Nc1ccc(F)cc1 | n | n | n | n | n | n
Cc1ccc(S(=O)(=O)N(C)C)cc1NC(=S)NC12CC3CC(CC(C3)C1)C2 | n | n | n | n | n | n
COc1cccc(OC)c1C(=O)Nc1ccc2c(c1)OCCO2 | x | n | n | n | n | n
Cc1ccc(OCC(=O)O/N=C(\N)c2ccccn2)cc1C | x | n | 107.8 | n | x | n
O=C(COC(=O)C1CSC2(c3ccc(F)cc3)CCC(=O)N12)NC(=O)NC1CCCC1 (stereo unspecified) | n | n | 57 | n | n | n
SMILES | LGR2 antag | HSF1 inh | HSF1 activator | TROY NFkB inh | EBV LMP1 NFkB | TWEAK Fn14 block
CCOC(=O)C1(CCCc2ccccc2)CCN(C2CCSCC2)CC1 | n | n | n | n | n | 54.6
CN(C(=O)c1ccc(OC2CCN(Cc3ccccn3)CC2)cc1)C1CCCCC1 | n | -52 | n | n | n | n
O=S(=O)(Nc1nc2ccccc2nc1Nc1cccc(S(=O)(=O)N2CCCCC2)c1)c1ccccc1 | n | n | 101 | 68 | n | 77
CCCC1CCc2c(sc(NC(=O)c3cccs3)c2C(N)=O)C1 (stereo unspecified) | n | n | 61.2 | n | n | n
COc1ccccc1C(=O)N1C[C@H]2[C@@H](c3ccccc31)[C@H](CO)N2C(=O)Cc1ccccc1 | n | x | x | x | x | x
O=S(=O)(N1CCCCC1)n1nnc2cc3ccccc3cc21 | n | x | x | x | x | x
